Experiment [1] can be described thus: qHTS assay to identify small molecule agonists of the estrogen receptor alpha (ER-alpha) signaling pathway in the presence of an antagonist - cell viability counter screen (AID 1259386).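 Also: series mostly up to about 92 µM; cells exposed to compounds for 22 h at 37 °C before the viability read; nearly all actives have a fitted effect of over 30% in size.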 Put shortly:
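Fluorescent CellTiter-Fluor viability signal from VM7Luc4E2 cells, with the reagent added during the final hour of a 22hr compound exposure at 37C in the presence of 10.0nM ICI-182,780.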
For orientation: Quantitative high-throughput screening tests each substance at several concentrations.

Experiment [2] concerns the target Progesterone receptor (Homo sapiens) (UniProt P06401). Put plainly: qHTS assay to identify small molecule agonists of the progesterone receptor (PR) signaling pathway (AID 1346784; calls by dose curve; also: nearly all actives have a fitted effect of over 30% in size). Put shortly:
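PR-UAS-bla HEK 293T cells carrying a UAS-driven beta-lactamase reporter were seeded in medium with 2% charcoal-stripped FBS, preincubated 6 hr at 37C, then exposed to compounds in DMSO for 16 hr; agonism was read by LiveBLAzer B/G FRET fluorescence.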

The target is the same in experiment [3]. Put plainly: qHTS assay to identify small molecule antagonists of the progesterone receptor (PR) signaling pathway (AID 1346795; active = well fitted inhibition curve with a large enough effect in the signal ratio in the repeat runs, not every such curve was filed as active; the % refers to the signal ratio). Put shortly:
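PR-UAS-bla HEK293T cells carrying a UAS-driven beta-lactamase reporter were plated in medium with 2% charcoal-stripped FBS and rested 6 hr at 37C. Compounds were added with 1 nM R5020 (final) for 16 hr, then FRET substrate loaded 2 hr at room temperature.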

Experiment [4] in a line: qHTS assay to identify small molecule antagonists of the progesterone receptor (PR) signaling pathway - cell viability counter screen (AID 1346798). Also: series mostly up to about 92 µM; nearly all actives have a fitted effect of over 50% in size. In a few lines:
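PR-UAS-bla HEK293T cells in medium with 2% charcoal-stripped FBS were treated with compounds plus R5020 for 16 hr at 37C. Cell viability was then read by CellTiter-Glo luminescence after 30 min at room temperature in the same wells.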

Experiment [5] can be described thus: qHTS assay to identify small molecule agonists of the progesterone receptor (PR) signaling pathway - cell viability counter screen (AID 1346799; calls by dose curve; also: nearly all actives have a fitted effect of over 45% in size; also: potency is read from the fitted curve at half-maximal effect). Put shortly:
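PR-UAS-bla HEK293T cells, 3,000 per well in medium with 2% charcoal-stripped FBS, were preincubated 6 hr at 37C, then exposed to compounds for 16 hr; viability was read as CellTiter-Glo luminescence after 30 min at room temperature.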

Experiment [6] can be described thus: qHTS assay to identify small molecule antagonists of the TGF-beta/Smad signaling pathway - cell viability counter screen (AID 1346824). Also: nearly all actives have a fitted effect of over 50% in size. In a few lines: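 SBE-bla HEK 293T cells, incubated overnight, then compound plus 0.25 ng/mL TGF-beta1 (stock added) for 5 hr at 37 C. Viability was read in the same wells by CellTiter-Glo luminescence after 30 min at room temperature.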

Experiment [7] in a line: qHTS assay to identify small molecule agonists of the TGF-beta/Smad signaling pathway - cell viability counter screen (AID 1346829). Also: top concentration of the series differs between compounds; nearly all actives have a fitted effect of over 45% in size. Put shortly:
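HEK 293T SBE-bla line, 5 hr compound exposure at 37 C, multiplexed CellTiter-Glo viability read by luminescence.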

Experiment [8] is described as follows: qHTS assay to identify small molecule agonists of the TGF-beta/Smad signaling pathway (AID 1346859; active = well fitted activation curve with a large enough effect in the signal ratio in the repeat runs, not every such curve was filed as active; the % refers to the signal ratio; also: series mostly up to about 77 µM). Put shortly:
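HEK 293T cells stably carrying a beta-lactamase reporter driven by the Smad binding element were seeded overnight, exposed to DMSO-dissolved compounds for 5 hr at 37 C, 5% CO2, then loaded with FRET substrate for 2 hr at room temperature.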

Experiment [9] deals with Thyrotropin-releasing hormone receptor (Homo sapiens) (UniProt P34981). Put plainly: qHTS assay to identify small molecule antagonists of the thyrotropin-releasing hormone receptor (TRHR) signaling pathway (AID 1346877; active = well fitted inhibition curve with a large enough effect in the repeat runs, not every such curve was filed as active; also: series mostly up to about 51 µM). Put shortly: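 In this cell-based calcium flux format, HEK293 cells expressing TRHR received test compound for 5 min before the agonist TRH (1 nM final). Dye loading lasted 2 h at 37 °C.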

Experiment [10] has the same target. Put plainly: qHTS assay to identify small molecule agonists of the thyrotropin-releasing hormone receptor (TRHR) signaling pathway (AID 1346891; calls by dose curve; also: series mostly up to about 58 µM). Put shortly:
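TRHR-expressing HEK293 cells were plated 18 h at 37 °C/5% CO2, loaded with calcium dye 2 h at 37 °C, then given compound in DMSO; fluorescence was read kinetically for 3 min at 1 s intervals.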

Experiment [11] is described as follows: Caspase-3/7 induction in HepG2 cells by small molecules, qHTS assay (AID 1346978). Also: nearly all actives have a fitted effect of over 15% in size. In a few lines: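 Wild-type HepG2 cells, 2,000/well, settled 5 hr at 37 C and 5% CO2, then compound-treated for 17 hr; caspase-3/7 activity read by luminescent Caspase-Glo 3/7 after 30 min at room temperature.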
Experiment [12] is described as follows: Caspase-3/7 induction in CHO-K1 cells by small molecules, qHTS cell viability counter screen (AID 1346979). Also: nearly all actives have a fitted effect of over 35% in size. In a few lines: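 Wild-type CHO-K1 cells were seeded at 1,500 per well, rested 5hr at 37 C, then exposed to compounds in DMSO. After 16hr, CellTiter-Fluor reagent was added and fluorescence read 1hr later as the viability measure.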
The nature of experiment [13]: Caspase-3/7 induction in CHO-K1 cells by small molecules, qHTS assay (AID 1346980). Also: nearly all actives have a fitted effect of over 15% in size. In a few lines: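 Wild-type CHO-K1 cells exposed to compounds for 17hr at 37 C, 5% CO2. Caspase-3/7 activity then measured by Caspase-Glo 3/7 luminescence after 30min at room temperature.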
Experiment [14] in a line: Caspase-3/7 induction in HepG2 cells by small molecules, qHTS cell viability counter screen (AID 1346981). Also: series mostly up to about 92 µM; nearly all actives have a fitted effect of over 30% in size. Put shortly:
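Counter screen for cytotoxicity: HepG2 exposed 16 hr to compounds, then CellTiter-Fluor viability signal (fluorescence, 1 hr reagent incubation).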

The target in experiment [15] is Nuclear receptor subfamily 1 group I member 2 (Homo sapiens) (UniProt O75469). Put plainly: Human pregnane X receptor (PXR) small molecule agonists, qHTS assay (AID 1346982). Also: nearly all actives have a fitted effect of over 35% in size. Put shortly:
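Luminescence (ONE-Glo, 30 min RT) after 24 hr compound exposure of PXR-Luc HepG2 cells; cells rested 5 hr post-plating in 5% charcoal-stripped FBS medium.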

Experiment [16] addresses Acetylcholinesterase (Homo sapiens) (UniProt P22303). The experiment in a line: Acetylcholinesterase (AChE) small molecule antagonists: colormetric cell-based qHTS assay (AID 1347395; calls by dose curve; also: nearly all actives have a fitted effect of over 30% in size). In a few lines: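 SH-SY5Y cells, plated overnight at 37 C, were exposed to compounds for 30 min at 37 C and 5% CO2. Acetylthiocholine plus DTNB was then added, and thiocholine from endogenous AChE was quantified colorimetrically after 90 min at 37 C.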

The nature of experiment [17]: Human pregnane X receptor (PXR) small molecule agonists, qHTS cell viability counter screen (AID 1346977). Also: nearly all actives have a fitted effect of over 50% in size. In a few lines:
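PXR-Luc HepG2 cells in medium with 5% charcoal-stripped FBS were pre-incubated 5hr, then exposed to compounds for 24hr at 37C. Viability was read in the same wells by CellTiter-Fluor fluorescence, reagent added after 23hr with a 1hr incubation.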

The target in experiment [18] is Nuclear receptor subfamily 1 group I member 2 (Rattus norvegicus) (UniProt Q9R1A7). Put plainly: Rat pregnane X receptor (rPXR) activation by small molecules, qHTS assay (AID 1346983). Also: nearly all actives have a fitted effect of over 20% in size. The note with it: rPXR luciferase reporter cells, One-Glo luminescence, 24 h; stronger effect = higher value. In a few lines: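 Cell-based rPXR activation assay: rPXR cells, 2,000 per well, rested 5hr at 37 C, then exposed to compounds in DMSO for 24 hr at 37 C. Luciferase activity read by One-Glo luminescence after 30 min at room temperature.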

Experiment [19] deals with Nuclear receptor subfamily 1 group I member 2 (Homo sapiens) (UniProt O75469). Put plainly: CYP3A4 induction through human pregnane X receptor (PXR) by small molecules, qHTS assay (AID 1346984). Also: nearly all actives have a fitted effect of over 40% in size. In a few lines: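 DPX-2 reporter cells; 24h cpd, 37C; Luciferin-IPA 3uM final x3h; One-Glo 30 min RT; lumi read.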
Experiment [20] has the same target. The experiment in a line: Human pregnane X receptor (PXR) activation by small molecules, qHTS assay (AID 1346985). Also: nearly all actives have a fitted effect of over 40% in size. Put shortly: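 DPX-2 cells (HepG2 co-transfected with a PXR response element and a CYP3A4-promoter luciferase construct) were seeded at 2,000 per well, rested 5 hr at 37C, then exposed to DMSO-dissolved compounds for 24 hr. Activation was read as luciferase luminescence.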

“And” between values parts separate entries of the source, which are not always exact repeats. Identical values can stand only once. Inconclusive results are not listed. Some compounds were tested as several samples or in several runs, with calls that do not always agree. The source made the active and inactive calls. Unless noted, calls follow the shape of the dose curve; as a rule, active = well fitted curve in the direction sought with a large enough effect in the repeat runs; inconclusive = weak or mixed curves; inactive = no such curve, though single readings can be large; an effect the other way counts as inactive or inconclusive.
% is scaled to controls: 0 for no effect and ±100 for the full control effect.

Sequence of Acetylcholinesterase (Homo sapiens) (P22303 whole entry, looked up): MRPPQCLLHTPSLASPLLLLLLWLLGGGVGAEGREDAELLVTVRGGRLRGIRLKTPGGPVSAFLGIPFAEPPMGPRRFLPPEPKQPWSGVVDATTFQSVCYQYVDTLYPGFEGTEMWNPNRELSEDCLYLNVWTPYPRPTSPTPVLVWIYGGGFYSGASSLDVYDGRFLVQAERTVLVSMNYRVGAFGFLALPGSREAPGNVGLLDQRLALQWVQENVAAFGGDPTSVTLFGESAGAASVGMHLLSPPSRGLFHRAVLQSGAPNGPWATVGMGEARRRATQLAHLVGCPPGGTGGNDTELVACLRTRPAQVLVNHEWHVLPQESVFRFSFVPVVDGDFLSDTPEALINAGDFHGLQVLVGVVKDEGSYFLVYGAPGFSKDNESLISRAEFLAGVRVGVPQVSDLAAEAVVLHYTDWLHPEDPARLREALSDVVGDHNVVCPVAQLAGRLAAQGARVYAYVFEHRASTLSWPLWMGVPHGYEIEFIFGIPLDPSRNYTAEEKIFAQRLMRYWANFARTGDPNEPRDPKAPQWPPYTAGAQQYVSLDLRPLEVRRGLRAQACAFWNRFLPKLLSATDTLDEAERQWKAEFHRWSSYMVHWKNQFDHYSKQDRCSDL
Sequence of Nuclear receptor subfamily 1 group I member 2 (Rattus norvegicus) (Q9R1A7 whole entry, looked up): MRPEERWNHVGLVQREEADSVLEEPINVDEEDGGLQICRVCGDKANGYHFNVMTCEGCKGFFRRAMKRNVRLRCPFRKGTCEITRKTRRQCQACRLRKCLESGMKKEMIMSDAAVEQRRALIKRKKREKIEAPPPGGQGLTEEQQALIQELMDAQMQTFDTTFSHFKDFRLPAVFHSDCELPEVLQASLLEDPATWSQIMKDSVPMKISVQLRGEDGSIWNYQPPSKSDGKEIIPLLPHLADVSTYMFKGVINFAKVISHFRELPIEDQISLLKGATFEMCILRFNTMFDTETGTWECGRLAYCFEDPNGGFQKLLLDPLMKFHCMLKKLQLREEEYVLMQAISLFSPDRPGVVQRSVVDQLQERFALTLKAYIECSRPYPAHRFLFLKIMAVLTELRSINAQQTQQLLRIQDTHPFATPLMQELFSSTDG
Sequence of Progesterone receptor (Homo sapiens) (P06401 whole entry, looked up): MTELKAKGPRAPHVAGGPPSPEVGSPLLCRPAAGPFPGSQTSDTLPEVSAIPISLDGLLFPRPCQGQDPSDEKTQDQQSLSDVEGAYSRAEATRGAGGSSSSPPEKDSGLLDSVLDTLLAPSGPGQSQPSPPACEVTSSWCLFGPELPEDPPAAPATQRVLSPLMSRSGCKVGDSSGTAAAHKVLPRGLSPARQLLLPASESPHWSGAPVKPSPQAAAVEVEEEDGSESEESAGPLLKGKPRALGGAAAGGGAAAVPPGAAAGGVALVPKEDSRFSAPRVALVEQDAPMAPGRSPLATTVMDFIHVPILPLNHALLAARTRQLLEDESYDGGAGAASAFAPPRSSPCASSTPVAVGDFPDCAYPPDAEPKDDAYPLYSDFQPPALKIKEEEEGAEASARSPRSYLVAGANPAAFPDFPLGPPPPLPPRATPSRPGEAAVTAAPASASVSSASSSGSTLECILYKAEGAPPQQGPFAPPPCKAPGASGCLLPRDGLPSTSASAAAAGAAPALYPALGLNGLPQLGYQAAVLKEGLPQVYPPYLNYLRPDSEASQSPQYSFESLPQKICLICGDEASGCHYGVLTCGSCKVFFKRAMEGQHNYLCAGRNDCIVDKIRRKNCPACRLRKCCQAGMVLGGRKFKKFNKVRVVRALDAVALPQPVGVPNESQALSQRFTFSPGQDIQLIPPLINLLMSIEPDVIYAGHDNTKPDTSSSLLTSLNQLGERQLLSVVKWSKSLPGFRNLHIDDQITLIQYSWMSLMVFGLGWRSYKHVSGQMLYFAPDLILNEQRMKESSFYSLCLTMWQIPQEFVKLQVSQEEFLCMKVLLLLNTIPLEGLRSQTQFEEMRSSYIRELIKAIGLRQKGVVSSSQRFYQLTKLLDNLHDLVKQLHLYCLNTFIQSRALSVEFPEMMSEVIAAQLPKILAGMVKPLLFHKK
Sequence of Nuclear receptor subfamily 1 group I member 2 (Homo sapiens) (O75469 whole entry, looked up): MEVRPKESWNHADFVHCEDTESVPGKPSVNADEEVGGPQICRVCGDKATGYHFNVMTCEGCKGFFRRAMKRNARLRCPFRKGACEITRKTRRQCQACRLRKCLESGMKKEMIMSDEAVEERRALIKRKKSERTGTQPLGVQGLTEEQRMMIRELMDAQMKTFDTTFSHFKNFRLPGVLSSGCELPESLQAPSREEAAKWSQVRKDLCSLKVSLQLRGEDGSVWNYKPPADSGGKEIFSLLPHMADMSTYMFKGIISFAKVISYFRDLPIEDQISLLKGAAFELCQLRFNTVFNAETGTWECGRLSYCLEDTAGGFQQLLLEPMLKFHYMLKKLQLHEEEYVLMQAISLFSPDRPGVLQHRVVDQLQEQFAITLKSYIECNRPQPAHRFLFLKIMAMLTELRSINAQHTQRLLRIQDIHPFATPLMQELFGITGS
Sequence of Thyrotropin-releasing hormone receptor (Homo sapiens) (P34981 whole entry, looked up): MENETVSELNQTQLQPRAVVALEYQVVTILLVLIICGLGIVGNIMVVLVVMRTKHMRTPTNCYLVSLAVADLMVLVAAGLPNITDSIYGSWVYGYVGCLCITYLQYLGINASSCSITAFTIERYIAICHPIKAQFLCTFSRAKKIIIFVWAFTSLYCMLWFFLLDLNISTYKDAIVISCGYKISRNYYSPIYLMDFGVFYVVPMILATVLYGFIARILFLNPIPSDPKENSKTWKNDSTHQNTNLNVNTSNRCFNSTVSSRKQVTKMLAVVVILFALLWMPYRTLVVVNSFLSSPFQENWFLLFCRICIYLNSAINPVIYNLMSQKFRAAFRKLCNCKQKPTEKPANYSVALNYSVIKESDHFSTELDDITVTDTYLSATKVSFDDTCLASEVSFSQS

As to `O=S1(=O)OCCO1`, the Potency result in [1], in experiment [2], in [3], in experiment [4], in experiment [5] and in experiment [7] was “inactive” in each case. Also, the Potency entry in experiment [9], in [12], in experiment [14], in experiment [15] and in experiment [16] was “inactive” each time. Also, the compound was called inactive in [6], in experiment [8], in experiment [10], in experiment [11] and in experiment [13].
As for `O=C/C=C/c1ccco1`, the Potency entry in [1], in experiment [2], in [3], in experiment [4], in experiment [5] and in [7] was “inactive” each time. Also, the Potency result in [9], in experiment [17], in [12] and in experiment [16] was “inactive” in each case. Further, the call in experiment [6], in [8], in experiment [10], in experiment [11] and in experiment [13] was inactive.
For `NC(=O)OCCCc1ccccc1`, the Potency result in experiment [1], in experiment [2], in [3], in experiment [4], in experiment [5] and in experiment [7] was “inactive” throughout. For the same compound, the Potency result in experiment [9], in experiment [17], in experiment [12], in experiment [14], in [15] and in experiment [19] was “inactive” in each case. Also, the Potency entry in experiment [20] and in [16] was “inactive” in each case. Also, the compound was classed as inactive in [6], in experiment [8], in [10], in [11] and in [13]. Besides, the max activation in experiment [18] was -3.96% (inactive).
In the case of `CC(C)c1ccc(O)cc1`, the Potency result in experiment [1], in experiment [2], in [3], in [4], in [5] and in experiment [7] was “inactive” in each case. Besides, the Potency entry in [9], in [17], in [12], in experiment [14], in experiment [15] and in experiment [16] was “inactive” in each case. Moreover, the compound was classed as inactive in [6], in experiment [8], in experiment [10], in [11] and in experiment [13].
As to `CNC(=O)NC(O)C(Cl)(Cl)Cl` (stereo not drawn), the Potency result in experiment [1], in experiment [2], in [3], in experiment [4], in experiment [5] and in experiment [7] was “inactive” each time. The Potency result in experiment [9], in experiment [17], in experiment [12], in experiment [14], in experiment [15] and in experiment [19] was “inactive” in each case. Moreover, the Potency entry in experiment [20] and in experiment [16] was “inactive” each time. Besides, the result in experiment [6], in [8], in [10] and in [11] was inactive. For the same compound, in [18], the max activation is -4.06% (inactive).
In the case of `C/C(=N\NC(=O)Nc1cc(F)cc(F)c1)c1ncccc1C(=O)O`, the Potency entry in experiment [1], in experiment [2], in experiment [3], in experiment [4], in experiment [7] and in experiment [9] was “inactive” in each case. The Potency entry in experiment [17], in experiment [12], in experiment [14], in [15] and in experiment [16] was “inactive” each time. In addition, the Potency result in experiment [5] was “inactive and 68.6 µM (active)”. The outcome in experiment [6], in [8], in [10], in [11] and in [13] was inactive.
With `CC(=O)CN(CC(C)=O)N=O`, the Potency result in experiment [1], in experiment [2], in [3], in [4], in experiment [5] and in experiment [7] was “inactive” each time. The Potency entry in [9], in [17], in experiment [14], in experiment [15] and in experiment [16] was “inactive” throughout. For the same compound, the result in experiment [6], in experiment [8], in experiment [10] and in [11] was inactive.
On to `C=CCN1CC[C@]23CCCC[C@H]2[C@H]1Cc1ccc(O)cc13`, for which the Potency entry in [1], in experiment [2], in experiment [3], in [4], in experiment [5] and in experiment [7] was “inactive” each time. Further, the Potency result in experiment [9], in [17] and in [14] was “inactive” throughout. The result in experiment [6], in experiment [8], in experiment [10] and in experiment [11] was inactive. The max activation in [18] is -1.31% (inactive).
